This is a sample that favours compounds with a hit; in the whole collection about 4.3% have one here.
NALP1 yeast inh: NALP1 inflammasome inhibitors in reconstituted yeast, colorimetric, S. cerevisiae, triplicate retest; S. cerevisiae NALP1/ASC/caspase-1 growth, X-gal OD620, 72 h; inhibition, % at 10 µM; 280,000 compounds, 0.61% hits; AID 2071, 2009; in the data active = inhibition mostly above about 24%, no sharp cut-off; inactive = mostly below about 32%
Yeast superoxide: reduction of superoxide in aged yeast, primary screen, HTS | S. cerevisiae aged cells, superoxide DHE fluorescence; hits give low values | superoxide response (% of plate mean), % at 10 µM | 330,000 compounds, 0.18% hits | AID 2690, 2010;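 active = superoxide response under a set limit, about three screen SD below normal, cut at about 65% in these data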;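 note: yeast aged for seven days with compound at 30 °C before DHE staining; 100% = average MFI of all compound-treated wells on the plate with controls excluded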
dFosB activator: activators of delta FosB homodimer, primary screen, biochemical, fluorescence polarization, TAMRA-CDK5 oligo, single point; Protein FosB (Mus musculus), P13346; purified delta FosB; percent of positive-control signal above neutral wells; activation, % at 25 µM; 340,000 compounds, 0.99% hits;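 active = mean activation above about 17%, with every replicate also reaching it, limit read from the data, passing the limit was not always enough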
Target sequence (P13346 whole entry, looked up): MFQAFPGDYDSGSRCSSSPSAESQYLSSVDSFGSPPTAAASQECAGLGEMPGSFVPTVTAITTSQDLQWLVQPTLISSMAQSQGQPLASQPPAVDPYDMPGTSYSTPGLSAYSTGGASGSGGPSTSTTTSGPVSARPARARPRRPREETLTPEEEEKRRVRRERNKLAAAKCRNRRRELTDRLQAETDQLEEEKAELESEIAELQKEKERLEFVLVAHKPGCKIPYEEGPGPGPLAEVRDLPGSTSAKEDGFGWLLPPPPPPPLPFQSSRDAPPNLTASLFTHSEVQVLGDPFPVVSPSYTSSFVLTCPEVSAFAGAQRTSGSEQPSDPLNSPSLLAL
NR3A LBD binder: binders of NR3A ligand-binding domain, primary screen, biophysical, differential scanning fluorimetry, uHTS | NR3A LBD differential scanning fluorimetry, Tm shift; 0% = protein alone, 100% = glycine-bound protein | 340,000 compounds, 2.5% hits | Tm shift relative to glycine control, % at 25 µM | AID 1259313, 2017;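 active = melting temperature shift of at least 10% of the positive control shift, at one fixed dose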
UBC13 inh: UBC13 polyubiquitin chain formation inhibitors, primary screen, biochemical, TR-FRET, uHTS; inhibition, % at 20 µM; 330,000 compounds, 0.47% hits; AID 485273, 2010; in the data active = inhibition above about 45%, passing the limit was not always enough
Target sequence (P61088 whole entry, looked up): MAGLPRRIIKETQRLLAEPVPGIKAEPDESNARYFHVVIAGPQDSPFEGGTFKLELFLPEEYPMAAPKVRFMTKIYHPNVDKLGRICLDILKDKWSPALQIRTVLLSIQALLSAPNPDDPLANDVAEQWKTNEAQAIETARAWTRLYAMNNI
* marks the source's active call; other numbers are inactive results; . = no result shown.

SMILES | NALP1 yeast inh | Yeast superoxide | dFosB activator | NR3A LBD binder | UBC13 inh
COc1cccc(-c2sc3cc(OC)c(OC)cc3c2-c2ccc(OCCN3CCCCC3)cc2)c1 | . | 99.2 | 34.1* | 4.7 | .
O=[N+]([O-])c1cc(Cl)ccc1NCCNc1ncc(C(F)(F)F)cc1Cl | 31.2 | 108.6 | 4.1 | 14.3* | -32.3
Cc1oc(S(=O)(=O)N2CCCCC2)cc1NC(=O)Nc1ccc(F)cc1 | 6.8 | 102.8 | -2.1 | -0.1 | -4.7
CC1=C(c2ccccc2)SC2=NCCN21 | 19.7 | 99.7 | -9.8 | 0.9 | 1.1
COc1ccc(NC(=O)COc2nc(N(C)C)nc(N(C)C)n2)cc1 | 27.7* | 98.4 | -2.0 | 2.2 | 1.3
Cc1ccccc1/C=N/NC(=O)c1ccc(-n2cnnn2)cc1 | . | 83.9 | -0.7 | 29.8* | 3.0
Cc1cc(NC(=O)Nc2ccc3c(ccn3C)c2)sn1 | . | 108.0 | -3.7 | 17.2* | 7.8
Cc1sc2nc(SCCN(C)C)n(-c3ccccc3)c(=O)c2c1-c1ccc(F)cc1 | 25.5 | 90.0 | 22.4* | -2.3 | -4.4
O=[N+]([O-])c1ccccc1N/N=C/c1cccc(O)c1O | . | 104.7 | 5.5 | 0.3 | -33.0
CCOC(=O)c1ccc(NC(=O)COc2ccc(S(=O)(=O)NC(C)CC)cc2)cc1 (stereo unspecified) | 28.3* | 116.3 | 2.4 | -0.7 | 10.4
CC1CCN(c2ccc(-c3cccc(NC(=O)c4ccco4)c3)nn2)CC1 | . | 93.9 | -5.6 | -16.9 | -5.5
COc1ccc(C(=O)NC(NC(=S)Nc2ccc(S(N)(=O)=O)cc2)C(Cl)(Cl)Cl)cc1 (stereo unspecified) | -6.6 | 112.1 | -12.4 | 13.1* | 3.2
O=C(CSCC(=O)Nc1ccccc1)N/N=C/c1c(O)ccc2ccccc12 | -14.4 | 130.8 | -1.5 | 9.3 | -9.2
COc1ccc2[nH]c3c(c2c1)CCN1C(=O)C(CC(=O)NCC24CC5CC(CC(C5)C2)C4)C[C@H](C(=O)N(C(C)C)C(C)C)[C@@]31C (stereo partly specified) | . | 85.5 | -10.1 | -1.1 | .
CC(=O)c1ccc(N2CCN(C(=O)c3ccc4ccccc4n3)CC2)cc1 | 14.5 | 94.4 | 7.2 | 5.3 | 6.9
CCCn1nc(C(=O)NCC2COc3ccccc3O2)c2ccccc2c1=O (stereo unspecified) | . | 122.0 | -14.4 | 3.9 | 2.0
O=C(Cc1ccccc1)NN1CCCCC1 | -8.8 | 95.2 | -0.9 | -2.4 | 4.0
C/C(=N\NC(=O)c1nnn(-c2nonc2N)c1CN(C)c1ccccc1)c1ccc(O)cc1 | 12.8 | 97.1 | 7.2 | 6.4 | -1.6
CC(C)=CCc1c(O)ccc(C2COc3c(CC=C(C)C)c(O)cc(O)c3C2=O)c1O (stereo unspecified) | . | 88.3 | -8.1 | 11.2* | -41.2
O=C(c1ccc(OC2CCN(Cc3ccccc3C(F)(F)F)CC2)cc1)N1CCCCC1 | 6.3 | 88.0 | -13.3 | 18.8* | -0.3
Cc1cccc(NC(=O)c2cc(-c3cc(C)cc(C)c3O)n[nH]2)c1 | 10.8 | 94.7 | 12.4 | 35.7* | 3.6
CCOC(=O)/C(=C\c1cn(C)c2ccccc12)[N+](=O)[O-] | . | 90.7 | -8.2 | 33.6* | 1.4
CCOc1cc(/C=C/C(=O)OCC(=O)NCc2ccco2)cc(Cl)c1OC | . | 105.5 | -7.8 | -0.3 | -2.5
Cc1cc(C)c(C)c(C(=O)COC(=O)CNC(=O)CNC(=O)c2ccco2)c1C | 1.9 | 99.1 | -1.9 | 1.3 | 1.5
COc1ccc(OC)c(NC(=O)CSc2nnc(C3CCCCC3)n2N)c1 | . | 97.8 | -9.6 | 14.1* | 0.3
SMILES | NALP1 yeast inh | Yeast superoxide | dFosB activator | NR3A LBD binder | UBC13 inh
O=C(Cn1c(O)c(/C=C2\C=Nc3ccccc32)sc1=O)Nc1ccc2c(c1)OCO2 | 10.2 | 143.6 | 36.4* | 10.7* | -10.6
C=Cc1cccc(NC(=O)c2ccc(NC(=O)c3ccco3)cc2)c1 | 7.5 | 96.8 | 1.8 | 31.1* | 1.4
Cc1ccc(-c2nc3n(n2)Cc2ccccc2-3)cc1 | -10.9 | 144.5 | -10.9 | 1.4 | 5.5
CCN(CC)c1ccc2c(-c3ccc(S(=O)(=O)O)cc3S(=O)(=O)[O-])c3ccc(=[N+](CC)CC)cc-3oc2c1 | -3.0 | 76.1 | 62.9* | -437.3 | -202.4
CCCn1c(C(C)Nc2nc(-c3ccc(Cl)c([N+](=O)[O-])c3)cs2)nc2ccccc21 (stereo unspecified) | 7.3 | 96.8 | 1.7 | 5.8 | -19.5
Cc1ccc(C(=O)N(Cc2sccc2C)C2CCS(=O)(=O)C2)cc1 (stereo unspecified) | 6.9 | 117.4 | -3.7 | -2.7 | -5.6
Cc1ccc(O)c(NC(=O)c2cc(-c3cccs3)on2)c1 | 13.0 | 113.2 | 15.5 | -0.2 | 4.8
Brc1cccc(/C=N/Nc2nn[nH]n2)c1 | 6.7 | 79.5 | 1.9 | 0.3 | -16.8
CN(C)c1ccc(/C=C/c2ccc3ccccc3n2)cc1 | 15.8 | 117.5 | -7.3 | -24.0 | .
Cc1cccc(C)c1NC(=O)CN1C(=O)S/C(=C\c2cccn2C)C1=O | 39.8* | 114.4 | 1.2 | 4.8 | 3.2
COc1ccc(-c2cnnc(N/N=C/c3ccc(-c4ccc([N+](=O)[O-])cc4)o3)n2)cc1 | -15.7 | . | -2.7 | 19.1* | .
O=C1Nc2ccc(Br)cc2C12NNc1ccccc1O2 (stereo unspecified) | -26.0 | 119.0 | -0.9 | 25.2* | -69.8
O=C(/C=C/Nc1cccc(F)c1)c1ccco1 | 15.1 | 90.7 | 0.1 | 27.8* | 0.1
Cc1ccc(OCCNC(=O)CNC(=O)c2ccc(Cl)c([N+](=O)[O-])c2)cc1 | . | 109.6 | -12.4 | -2.6 | 3.6
c1ccc2c(-c3nn[nH]n3)cccc2c1 | 18.8 | 126.4 | 0.5 | 11.6* | 2.4
CN(Cc1ccccc1)C(=O)CCCn1c(=O)c2cccn2c2cccnc21 | 2.8 | 101.9 | -9.7 | 0.4 | 1.8
O=C(/C(=C/O)N=Nc1ccccc1)c1ccc(Cl)cc1 | 26.1* | 91.3 | -20.2 | -3.7 | -14.9
O=C(COC(=O)c1cccs1)Nc1ccc(F)c(F)c1 | . | 102.2 | -5.6 | 1.1 | 6.3
C=CC(=O)N1c2ccccc2Sc2ccc(NC(=O)OCC)cc21 | . | 106.6 | -6.2 | -0.8 | 7.8
O=c1oc(-c2ccc(O)c(O)c2)cc2cc(O)cc(O)c12 | . | 102.1 | 3.7 | 19.9* | 22.2
O=S(=O)(Nc1ccc(S(=O)(=O)N2CCOCC2)cc1)c1ccccc1 | 10.6 | 106.9 | 2.9 | 10.3* | 5.3
CC(C)(C)c1ccc(S(=O)(=O)N2CCNC(=O)C2)cc1 | . | 112.6 | -2.6 | 0.1 | 11.2
COc1cc(SC)ccc1C(=O)Nc1ccc2c(c1)OCCO2 | 10.8 | 99.4 | -6.7 | 14.2* | -3.9
CCCCn1nnnc1SCC(=O)NC1CCCCC1 | 4.4 | 87.8 | 5.8 | 1.3 | 3.6
CCN1CCN(c2cc(C)c3cc(NC(=S)NCCCN4CCc5ccccc5C4)ccc3n2)CC1 | -5.0 | 105.0 | 36.7* | -2.9 | 36.3
Cc1noc(C)c1S(=O)(=O)Nc1ccc2c(c1)C(=O)N([C@H](C)CO)C[C@H](C)[C@@H](CN(C)C(=O)Nc1ccc3c(c1)OCO3)O2 | . | 131.4 | -8.6 | -1.4 | -8.4
CCCCNS(=O)(=O)c1ccc2nc(SCC(=O)Nc3sccc3C#N)[nH]c2c1 | 7.4 | 104.6 | -14.2 | 14.4* | 19.5
Cc1cccc(NC(=O)COC(=O)c2cccc3c2C(=O)c2ccccc2C3=O)c1C | 13.3 | 92.1 | -7.8 | -13.0 | -18.0
CCOC(=O)c1ccc2nc(C)c(C)nc2c1 | . | 112.1 | -1.8 | 0.5 | -7.9
